Measured values reported in PubChem BioAssay (NCATS).
Results filed as inconclusive are left out. Active and inactive are the calls of the source. The call rests on the fitted dose curve; in most records, active means well fitted inhibition curve with a large enough effect; inconclusive means small, poorly fitted or top-dose-only effect; inactive means flat fitted curve, though single readings scatter.

Experiments:
Experiment in all cases: qHTS profiling for inhibitors of Plasmodium falciparum proliferation (AID 504749); further: nearly all actives have a fitted effect of over 60% in size
Conditions in all cases: P. falciparum in erythrocytes, SYBR Green DNA, 72 h; series mostly up to 28.7 µM
CP215 = tested on: CP215
Outline: (§1)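 In a 72 h erythrocytic culture (37 C, humidified, 5% CO2) at 2.5% hematocrit and 0.3% starting parasitemia, compounds were tested; SYBR Green I in detergent lysis buffer stained parasite DNA overnight.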

CP217 = tested on: CP217
Outline: as §1

CP237 = tested on: CP237
Outline: as §1

CP238 = tested on: CP238
Outline: as §1

CP247 = tested on: CP247
Outline: as §1

CP250 = tested on: CP250
Outline: as §1

CP252 = tested on: CP252
Outline: as §1

CP256 = tested on: CP256
Outline: as §1

CP260 = tested on: CP260
Outline: as §1

CP262 = tested on: CP262
Outline: as §1

CP265 = tested on: CP265
Outline: as §1

CP266 = tested on: CP266
Outline: as §1

CP268 = tested on: CP268
Outline: as §1

CP269 = tested on: CP269
Outline: as §1

CP286 = tested on: CP286
Outline: as §1

CP291 = tested on: CP291
Outline: as §1

CP297 = tested on: CP297
Outline: as §1

CP305 = tested on: CP305
Outline: as §1

CP315 = tested on: CP315
Outline: as §1

CP325 = tested on: CP325
Outline: as §1

CP329 = tested on: CP329
Outline: as §1

CP335 = tested on: CP335
Outline: as §1

DFO2036 = tested on: DFO2036
Outline: as §1

DIV14 = tested on: DIV14
Outline: as §1

DIV17 = tested on: DIV17
Outline: as §1

DIV30 = tested on: DIV30
Outline: as §1

Dd2 = tested on: Dd2
Outline: as §1

ECU = tested on: ECU
Outline: as §1

FAB9 = tested on: FAB9
Outline: as §1

GB4 = tested on: GB4
Outline: as §1

HB3 = tested on: HB3
Outline: as §1

ICS = tested on: ICS
Outline: as §1

JCK = tested on: JCK
Outline: as §1

N140 = tested on: N140
Outline: as §1

P93_24 = tested on: P93_24
Outline: as §1

P94_40 = tested on: P94_40
Outline: as §1

PAD = tested on: PAD
Outline: as §1

PC15 = tested on: PC15
Outline: as §1

PC26 = tested on: PC26
Outline: as §1

PC49 = tested on: PC49
Outline: as §1

SC27B = tested on: SC27B
Outline: as §1

TAB109 = tested on: TAB109
Outline: as §1

TAB113 = tested on: TAB113
Outline: as §1

TAB165 = tested on: TAB165
Outline: as §1

W2 = tested on: W2
Outline: as §1

Measured: Potency

CC(C)(C)NC[C@@H](O)c1ccc(O)c(CO)n1
inactive: all assays above
